# PubChem BioAssay
# Values joined by “and” are separate entries in the source; they are usually repeats but may differ in a detail not shown here. Identical values can stand only once. Active and inactive are the calls of the source.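 How the source made its calls, unless noted: active means normalized viability below 100% at a tested concentration; inactive means the rest.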
# Legend:
# [1] = stimulators of nuclear beta-catenin in C2C12, primary screen, imaging, WNT3A-conditioned medium, mouse C2C12, NPC library (AID 1117326; in the data active means nuclear beta-catenin stimulation mostly above about 4.2%, no sharp cut-off; inactive means mostly below about 10%); conditions: stronger effect = higher value
# [2] = stimulators of insulin release from INS-1E, primary screen, cell-based, 5 mM glucose, NPC library (AID 1117329;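 active means compound raises insulin release from rat beta cells at 5 mM glucose, no numeric limit stated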); conditions: rat INS-1E insulin secretion, at 10 µM, stronger effect = higher value
# [3] = growth inhibition of GSK3B-pretreated HCT116 cells – cell-based, CellTiter-Glo, 0.2 to 20 µM (AID 1117336;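 active means compounds lowering colon cancer cell viability after pretreatment blocking the GSK3B kinase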); conditions: HCT116 viability after GSK3B inhibitor, at 20 µM, stronger effect = higher value
# [4] = inhibition of endothelial tube formation, primary screen, imaging, VEGF stimulated, CD31 staining, tube area, NPC library (AID 1117340;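 active means compound that reduces growth-factor-driven endothelial tube area in a mixed cell culture, no cutoff stated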); conditions: VEGF-stimulated ADSC/ECFC co-culture, at 10 µM, stronger effect = higher value
# [5] = glucagon-like peptide 1 release enhancers, primary assay, NCI-H716 cell line, NPC library (AID 1117341;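 active means compound raises GLP1 secretion from the human gut endocrine cells, with no numeric limit stated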); conditions: NCI-H716 cells, at 10 µM, stronger effect = higher value
# [6] = HCT116 colon cancer cell growth inhibition, primary screen, CellTiter-Glo luminescence, NPC library (AID 1117342;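 active means compounds that lower survival of HCT116 colon cancer cells in the luminescence readout, no numeric limit stated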); conditions: at 20 µM (top of the series)
# [7] = CellTiter-Glo luminescent readout of SW480 viability loss, NPC library primary (AID 1117343;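 active means compounds that lower viability of the colon cancer cells in the luminescence readout, with no numeric limit stated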); conditions: CellTiter-Glo luminescence; at 20 µM (top of the series)
# [8] = decreased DLD-1 cellular survival, CellTiter-Glo luminescent readout, NPC compound collection, primary HTS (AID 1117346;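 active means compounds that lower survival of DLD-1 colon cancer cells in the luminescence readout, no cutoff given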); conditions: DLD-1 viability, CellTiter-Glo luminescence; at 20 µM (top of the series)
# [9] = target: 6-phosphogluconate dehydrogenase, decarboxylating (Homo sapiens) (UniProt P52209); assay: 6PGD enzyme inhibitors, primary screen, biochemical, human, recombinant enzyme, NADPH absorbance (AID 1159550;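 active means at least 20% inhibition of 6-phosphogluconate dehydrogenase activity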); conditions: recombinant 6PGD, NADPH absorbance 341 nm; at 10 µM; stronger effect = higher value
# 6-phosphogluconate dehydrogenase, decarboxylating (Homo sapiens), sequence (P52209 whole entry, looked up): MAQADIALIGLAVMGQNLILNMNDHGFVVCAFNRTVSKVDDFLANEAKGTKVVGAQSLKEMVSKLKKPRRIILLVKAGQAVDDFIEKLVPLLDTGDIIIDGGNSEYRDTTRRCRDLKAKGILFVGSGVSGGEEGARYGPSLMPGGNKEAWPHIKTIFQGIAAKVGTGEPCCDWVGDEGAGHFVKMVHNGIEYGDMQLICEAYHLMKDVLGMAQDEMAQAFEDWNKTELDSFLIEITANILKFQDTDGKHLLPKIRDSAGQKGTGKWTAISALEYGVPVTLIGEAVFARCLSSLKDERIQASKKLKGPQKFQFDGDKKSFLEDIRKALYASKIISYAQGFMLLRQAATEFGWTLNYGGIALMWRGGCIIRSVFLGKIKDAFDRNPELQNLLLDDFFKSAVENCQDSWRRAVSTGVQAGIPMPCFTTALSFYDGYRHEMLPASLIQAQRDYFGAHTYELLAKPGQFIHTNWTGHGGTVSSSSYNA
# [10] = modulation of C. elegans fzo-1 (AID 1259413; call rule not given here;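 further: fzo-1 mutant C. elegans worms in liquid wells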); conditions: C. elegans fzo-1 modulator screen, mean read-out; stronger effect = higher value
# [11] = differential killing of epithelial or mesenchymal cells, primary screen, imaging, PC-3E GFP, TEM4-18 mCherry, co-culture (AID 1345086;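 active means compounds killing one labelled cell type while sparing the other, by normalised counts and ratio limits, not self-fluorescent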;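 further: cells exposed to compound for 72 h before imaging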;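 on red/green cell ratio (normalised): normalised mesenchymal count divided by normalised epithelial count so high means epithelial killing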); conditions: imaging cell counts, at 1 µM
# [12] = survival rescue of mitochondrial mutant cells in low glucose, primary screen, MELAS cybrids, Rieske KO mouse fibroblasts, CellTiter-Glo (AID 1508586;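 active means mean z-score across replicates of 1.96 or higher in either the MELAS or the Rieske mutant cell line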;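 further: z relative to plate mean and SD of compound and empty wells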)
# [13] = ovarian cancer cell viability with rucaparib, profiling panel, oncology-focused library, rucaparib conditional (AID 1508598); conditions: patient-derived ovarian cancer cells, CellTiter-Glo viability, 144 h, stronger effect = lower value
# [14] = target: NAD(+) hydrolase SARM1 (Homo sapiens) (UniProt Q6SZW1); assay: SARM1 TIR NADase inhibitors, cell lysate, NAD-Glo luminescence (AID 1508614;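 active means compound whose remaining NAD level is above about 45 nM, limit read from the data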); conditions: SAM-TIR HEK293T lysate NADase, at 1 µM, stronger effect = higher value
# NAD(+) hydrolase SARM1 (Homo sapiens), sequence (Q6SZW1 whole entry, looked up, the tested form may be a part): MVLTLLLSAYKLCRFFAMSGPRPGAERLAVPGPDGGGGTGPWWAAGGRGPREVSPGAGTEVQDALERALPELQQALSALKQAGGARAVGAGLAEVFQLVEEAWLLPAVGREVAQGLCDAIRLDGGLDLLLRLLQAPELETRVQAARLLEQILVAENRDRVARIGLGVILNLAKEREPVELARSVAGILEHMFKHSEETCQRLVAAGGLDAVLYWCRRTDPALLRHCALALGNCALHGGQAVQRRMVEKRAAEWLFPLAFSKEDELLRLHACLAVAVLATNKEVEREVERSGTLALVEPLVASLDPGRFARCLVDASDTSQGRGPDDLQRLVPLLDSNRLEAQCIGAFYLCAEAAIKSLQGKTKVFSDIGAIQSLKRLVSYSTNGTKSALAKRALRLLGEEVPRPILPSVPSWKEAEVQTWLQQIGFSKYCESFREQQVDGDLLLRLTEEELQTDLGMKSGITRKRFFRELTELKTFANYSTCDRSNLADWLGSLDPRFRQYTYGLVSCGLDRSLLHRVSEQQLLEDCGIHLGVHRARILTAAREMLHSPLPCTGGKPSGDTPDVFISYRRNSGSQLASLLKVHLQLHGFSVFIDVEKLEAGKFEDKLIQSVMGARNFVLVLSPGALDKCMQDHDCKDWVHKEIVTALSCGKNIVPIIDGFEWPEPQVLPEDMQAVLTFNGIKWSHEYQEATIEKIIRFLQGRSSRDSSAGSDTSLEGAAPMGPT
# [15] = target: Mitogen-activated protein kinase 7 (Homo sapiens) (UniProt Q13164); assay: ERK5 transactivation activators in reporter cells, primary screen, cell-based, HTS (AID 1508626;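 active means luciferase signal above three times the same-plate solvent-only control wells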;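 further: luciferase driven by Gal4-ERK5 fusion binding five Gal4 sites before minimal TATA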); conditions: HeLa Gal4-ERK5 transactivation, 18 h, at 5 µM, stronger effect = higher value
# Mitogen-activated protein kinase 7 (Homo sapiens), sequence (Q13164 whole entry, looked up, the tested form may be a part): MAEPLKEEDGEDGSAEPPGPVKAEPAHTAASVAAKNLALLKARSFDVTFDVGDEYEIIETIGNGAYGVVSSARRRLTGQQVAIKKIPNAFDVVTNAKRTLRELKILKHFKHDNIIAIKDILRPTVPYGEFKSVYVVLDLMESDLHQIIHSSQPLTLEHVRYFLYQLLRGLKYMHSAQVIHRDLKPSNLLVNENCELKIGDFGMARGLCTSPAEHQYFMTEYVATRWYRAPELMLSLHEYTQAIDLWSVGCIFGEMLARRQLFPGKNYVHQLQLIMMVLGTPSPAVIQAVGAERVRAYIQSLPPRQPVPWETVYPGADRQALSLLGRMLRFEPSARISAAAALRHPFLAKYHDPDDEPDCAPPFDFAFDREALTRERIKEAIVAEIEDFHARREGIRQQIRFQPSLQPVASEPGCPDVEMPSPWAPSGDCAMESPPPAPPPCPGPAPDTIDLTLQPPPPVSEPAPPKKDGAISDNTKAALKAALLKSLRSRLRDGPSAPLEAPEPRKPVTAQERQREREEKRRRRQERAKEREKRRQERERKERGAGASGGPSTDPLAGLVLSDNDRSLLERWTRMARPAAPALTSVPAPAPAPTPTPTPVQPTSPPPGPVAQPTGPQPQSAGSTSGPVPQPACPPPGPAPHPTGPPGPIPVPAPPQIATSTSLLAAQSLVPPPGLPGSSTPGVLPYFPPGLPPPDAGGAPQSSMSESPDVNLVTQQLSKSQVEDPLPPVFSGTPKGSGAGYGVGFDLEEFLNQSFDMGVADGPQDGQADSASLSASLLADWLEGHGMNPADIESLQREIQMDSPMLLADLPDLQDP
# [16] = ICB984 medulloblastoma cell growth inhibition, synergistic combos for chromothripsis tumors, cisplatin or BGB combos (AID 1671451; call rule not given here;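 further: cells exposed for 96 hours before readout; 0% = vehicle DMSO and 100% = killing by high DMSO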); conditions: ICB984 medulloblastoma cells, drug combinations, stronger effect = higher value
# [17] = test system: F380Y; assay: modulators of BK channel variants, profiling panel, selectivity assay, cell-based, U2OS BacMam, thallium flux, beta subunits (AID 1259406;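 active means thallium flux through the channel raised or lowered by more than 3 SD from vehicle-only wells, actives on both sides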;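 further: initial slope of Thallos dye fluorescence rise after thallium is added; log ratio against the mean of 0.3% DMSO vehicle wells on the same plate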); conditions: at 30 µM
# [18] = test system: F380Y/beta1; assay: as above; conditions: at 30 µM
# [19] = test system: F380Y/beta2Delta; assay: as above; conditions: at 30 µM
compound,measurement,setting,value
O=c1[nH]cc(F)c(=O)[nH]1,nuclear beta-catenin stimulation,[1]; at 10 µM,6.3% (inactive)
same,nuclear beta-catenin stimulation,"[1]; stimulation, at 2 µM",1.7%
same,insulin secretion stimulation,[2],-3% (inactive)
same,viability decrease,[3],87.4% (active)
same,tube area decrease,[4],56.6% (active)
same,GLP1 secretion stimulation,[5],-0.1% (inactive)
same,inhibition of viability,[6],75.1% (active)
same,viability decrease (inhibition),[7],28.6% (inactive)
same,viability decrease (inhibition),[8],26.6% (inactive)
same,inhibition,[9],-1.95% (inactive)
same,mean signal,[10],262 (inactive)
same,red/green cell ratio (normalised),"[11]; actives lie on both sides, counts scaled to control wells, 1 = unselective",0.94 (inactive)
same,normalised cell number,[11]; measured here: epithelial PC-3E GFP cell survival,0.82
same,normalised cell number,[11]; measured here: mesenchymal TEM4-18 mCherry cell survival,0.77
same,z-score,"[12]; MELAS cybrid survival, CellTiter-Glo 48 h, stronger effect = higher value",-0.415 (inactive) and 0.96 (inactive) and 1.17
same,z-score,"[12]; Rieske KO mouse fibroblast survival, CellTiter-Glo 72 h",0.32 and 1.37 and 2.42
same,viability,"[13]; at 0.000305 µM, OCI-C5x cells, with rucaparib 10 µM, 100% = cells with rucaparib alone",118% (inactive)
same,viability,"[13]; at 0.000305 µM, OCI-C5x cells, without rucaparib",111% (inactive)
same,viability,"[13]; at 0.000305 µM, OCI-P5x cells, with rucaparib 20 µM, 100% = cells with rucaparib alone",113% (inactive)
same,viability,"[13]; at 0.000305 µM, OCI-P5x cells, without rucaparib",111% (inactive)
same,viability,"[13]; at 0.00122 µM, OCI-C5x cells, with rucaparib 10 µM, 100% = cells with rucaparib alone",121% (inactive)
same,viability,"[13]; at 0.00122 µM, OCI-C5x cells, without rucaparib",108% (inactive)
same,viability,"[13]; at 0.00122 µM, OCI-P5x cells, with rucaparib 20 µM, 100% = cells with rucaparib alone",115% (inactive)
same,viability,"[13]; at 0.00122 µM, OCI-P5x cells, without rucaparib",115% (inactive)
same,viability,"[13]; at 0.00488 µM, OCI-C5x cells, with rucaparib 10 µM, 100% = cells with rucaparib alone",115% (inactive)
same,viability,"[13]; at 0.00488 µM, OCI-C5x cells, without rucaparib",115% (inactive)
same,viability,"[13]; at 0.00488 µM, OCI-P5x cells, with rucaparib 20 µM, 100% = cells with rucaparib alone",104% (inactive)
same,viability,"[13]; at 0.00488 µM, OCI-P5x cells, without rucaparib",98.7% (active)
same,viability,"[13]; at 0.0195 µM, OCI-C5x cells, with rucaparib 10 µM, 100% = cells with rucaparib alone",129% (inactive)
same,viability,"[13]; at 0.0195 µM, OCI-C5x cells, without rucaparib",101% (inactive)
same,viability,"[13]; at 0.0195 µM, OCI-P5x cells, with rucaparib 20 µM, 100% = cells with rucaparib alone",111% (inactive)
same,viability,"[13]; at 0.0195 µM, OCI-P5x cells, without rucaparib",106% (inactive)
same,viability,"[13]; at 0.0781 µM, OCI-C5x cells, with rucaparib 10 µM, 100% = cells with rucaparib alone",103% (inactive)
same,viability,"[13]; at 0.0781 µM, OCI-C5x cells, without rucaparib",102% (inactive)
same,viability,"[13]; at 0.0781 µM, OCI-P5x cells, with rucaparib 20 µM, 100% = cells with rucaparib alone",106% (inactive)
same,viability,"[13]; at 0.0781 µM, OCI-P5x cells, without rucaparib",102% (inactive)
same,viability,"[13]; at 0.313 µM, OCI-C5x cells, with rucaparib 10 µM, 100% = cells with rucaparib alone",121% (inactive)
same,viability,"[13]; at 0.313 µM, OCI-C5x cells, without rucaparib",105% (inactive)
same,viability,"[13]; at 0.313 µM, OCI-P5x cells, with rucaparib 20 µM, 100% = cells with rucaparib alone",99.1% (active)
same,viability,"[13]; at 0.313 µM, OCI-P5x cells, without rucaparib",100% (inactive)
same,viability,"[13]; at 1.25 µM, OCI-C5x cells, with rucaparib 10 µM, 100% = cells with rucaparib alone",145% (inactive)
same,viability,"[13]; at 1.25 µM, OCI-C5x cells, without rucaparib",123% (inactive)
same,viability,"[13]; at 1.25 µM, OCI-P5x cells, with rucaparib 20 µM, 100% = cells with rucaparib alone",99.6% (active)
same,viability,"[13]; at 1.25 µM, OCI-P5x cells, without rucaparib",102% (inactive)
same,viability,"[13]; at 5 µM, OCI-C5x cells, with rucaparib 10 µM, 100% = cells with rucaparib alone",236% (inactive)
same,viability,"[13]; at 5 µM, OCI-C5x cells, without rucaparib",146% (inactive)
same,viability,"[13]; at 5 µM, OCI-P5x cells, with rucaparib 20 µM, 100% = cells with rucaparib alone",82.4% (active)
same,viability,"[13]; at 5 µM, OCI-P5x cells, without rucaparib",73.4% (active)
same,remaining NAD,[14],10 nM (inactive)
same,luciferase signal,[15],80 AU (inactive)
same,inhibition,"[16]; BGB IC20 combo, at 0.005 µM",-34.1%
same,inhibition,"[16]; BGB IC40 combo, at 0.005 µM",-27.4%
same,inhibition,"[16]; BGB IC40 combo, at 0.05 µM",5.15%
same,inhibition,[16]; at 0.5 µM,0.32% (inactive)
same,inhibition,"[16]; cisplatin combo, at 0.05 µM",5.15%
same,inhibition,"[16]; cisplatin combo, at 0.5 µM",7.66%
same,inhibition,"[16]; cisplatin combo, at 5 µM",-4.18%
same,inhibition,"[16]; measured here: 5 uM single agent, at 5 µM",-20.2%
same,log fold change Tl+ flux,[17],-0.0334 (inactive)
same,log fold change Tl+ flux,[18],0.0119 (inactive)
same,log fold change Tl+ flux,[19],-0.0613 (inactive)
